High-throughput results as filed in PubChem.
HCV inh = blocks hepatitis C virus; Potency, µM (top dose mostly 41.8 µM), without a hit: at the top dose activity change, negative = inhibition, actives largely listed as inhibitors; Huh7.5.1 HCVcc-Cre infection, luciferase reporter, 44 h; AID 651820; 3.4% of 340,000 active; further: on the % scale 0 is the no-effect control and ±100 the full control effect
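Compounds are dispensed onto cells plated 4 h earlier at 1,000 per well, with HCVcc-Cre virus (about 0.5 moi) added next. Following 44 h of culture, luminescent signal is measured for 15 sec after 15 min with substrate at room temperature.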
SARS PLpro yeast = inhibitors of SARS-CoV papain-like protease in yeast. S. cerevisiae expressing SARS-CoV PLpro, growth rescue. Potency, µM (titrated, usually from 32.9 µM), for inactives: at the highest dose activity, positive = growth rescue, usual class: activators. 0.19% of 330,000 active; calls by dose curve; further: 0% is about no effect; nearly all actives have a fitted effect of over 55% in size
Pf growth 96h = inhibits malaria parasite growth, 96 h. 6.9% of 320,000 active. P. falciparum luciferase reporter growth, 96 h. Potency, µM (titrated, usually from 28.7 µM), without a hit: top-dose activity change, negative = inhibition, actives largely listed as inhibitors; further: on the % scale 0 is the no-effect control and ±100 the full control effect
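Two-generation exposure (96 h) targets delayed-death phenotype. Reporter parasites carrying integrated firefly luciferase, in red cells at 2% hematocrit and 0.05% parasitemia final, kept at 37 C, 5% CO2; luminescence loss indicates inhibition.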
NS1 inh = inhibitors of influenza NS1 protein function | Potency, µM (titrated, usually from 46.1 µM), inactives show at the top dose activity, positive = more growth | 0.4% of 270,000 active; calls by dose curve; further: actives are rising curves; nearly all actives have a fitted effect of over 50% in size
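S. cerevisiae expressing influenza A NS1, grown in glucose, washed, then diluted 1:100 into pH 6.0 -URA galactose medium with 23 nl compound. Growth recovery read as OD600; NS1-free strain serves as control.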
AMA1 RON2 block = AMA1-RON2 (P. falciparum) interaction inhibition. AlphaScreen AMA1-biotinylated RON2 peptide binding. Potency, µM (highest dose often 58.2 µM), without a hit: top-dose activity change, negative = inhibition, hits mostly inhibitors. 0.2% of 360,000 active. AID 720542;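 further: 0% = vehicle wells and -100% = peptide control; nearly all actives have a fitted effect of over 45% in size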
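AMA1 (3D7) with his tag at 25 nM final met compounds first, then biotinylated RON2 peptide at 25 nM; detection used donor plus acceptor beads, 10 µg/mL apiece, read by AlphaScreen after 30 min at room temperature.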
Pf growth 48h = inhibits P. falciparum growth in the first generation, 48 h | Potency, µM (highest dose often 28.7 µM), inactives show top-dose activity change, negative = inhibition, actives largely listed as inhibitors | 5.9% of 310,000 active | P. falciparum luciferase growth in erythrocytes, 48 h | AID 504832; further: on the % scale 0 is the no-effect control and ±100 the full control effect
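Erythrocytes infected with P. falciparum carrying an integrated firefly luciferase reporter (2% hematocrit, 0.1% parasitemia final) were exposed to compounds in RPMI 1640 with 0.5% Albumax at 37 C, 5% CO2. Growth inhibition was scored as reduced luminescence.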
* = called active by the depositor; ? = inconclusive; / = not tested or not shown; [ ] = remark or other dose. An excerpt weighted towards active compounds, which were near 12% of everything screened. Unless noted, the call rests on the fitted dose curve; in most records, active means well fitted curve in the direction sought with a large enough effect; inconclusive means small, poorly fitted or top-dose-only effect, or another doubt; inactive means no such curve, though single readings can be large; an effect the other way counts as inactive or inconclusive. Potency means the concentration at half of the fitted maximal effect.

SMILES	HCV inh	SARS PLpro yeast	Pf growth 96h	NS1 inh	AMA1 RON2 block	Pf growth 48h
C[N+](C)(C)CCN(Cc1ccc(Cl)cc1)c1ccccn1	9.5%	4.9%	2.33µM*	19.3%	-8.7%	6.57µM*
COc1ccccc1NS(=O)(=O)c1c(C)[nH]c(C)c1C(=O)N1CCCC1	5.8%	3.1%	-18.1%	2.8%	-3.5%	9.9%
O=C1C2C(c3cccc(/C=C/c4ccccc4)c3)CC=CC2C(c2ccc(C(F)(F)F)cc2)N1Cc1ccccc1 (stereo not drawn)	-0.6%	0.8%	9.28µM*	-1.0%	18.3%	11.7µM*
CCCCN(CC)S(=O)(=O)c1ccccc1	4.5%	7.7%	11.5%	-5.5%	-3.2%	/
O=C1CC(=O)Nc2cc(S(=O)(=O)N3CCOc4ccc(Cl)cc43)ccc2N1	-4.9%	-1.6%	?	-2.9%	-8.3%	29.8%
CCCn1c(SCC(=O)NCC)nc2sc3c(c2c1=O)CCC3	-6.5%	8.0%	-24.1%	15.2%	2.7%	-7.6%
COCCn1c(N2CCCC2)nc2c1c(=O)[nH]c(=O)n2C	12.8%	-2.5%	49.9%	3.9%	5.2%	13.1µM*
CCOC(=O)C1(Cc2ccc(Cl)cc2)CCN(CCCn2cccn2)CC1	3.16µM*	0.9%	96.0%	4.4%	4.5%	-19.5%
Cc1sc2cc3c(c(C(=O)c4ccccc4)[n+]2c1C)-c1cccc2cccc-3c12	10µM*	-77.0%	0.329µM*	-59.9%	-29.3%	0.828µM*
CCN=C1S/C(=C\c2cc(OCC)c(O)cc2Br)C(=O)N1CC	?	6.9%	10.4µM*	1.8%	14.7%[11.6 µM]	11.7µM*
O=C1N(CCCl)c2ccc(Br)cc2C12OCCO2	-16.9%	-1.3%	?	-8.8%	14.9%	-5.4%
CCc1noc(C)c1C(=O)Nc1cc(S(=O)(=O)N2CCCCC2)ccc1N(C)C	-0.9%	-22.1%	?	/	24.4%	?
CC[C@@H]1C=C(C(=O)O)[C@H](c2ccc3c(c2)OCO3)N1S(=O)(=O)c1ccc(C)cc1	31.6µM*	4.2%	/	/	2.7%	/
Cc1cccc(N2CCN(C(=O)C3CCC(CNS(=O)(=O)c4cccs4)CC3)CC2)c1C (stereo not drawn)	7.94µM*	-0.5%	-3.0%	11.3%	4.4%	5.22µM*
CCOC(=O)C1=CN(C(C)C)CCC1=O	-71.9%	/	/	/	5.7%	/
COc1ccc(-c2cc([N+](=O)[O-])ccc2OCC(=O)N(C)CC(=O)Nc2ccc(C)cc2)cc1	?	5.3%	9.28µM*	/	-14.0%	6.57µM*
NC(=O)CCN1CCN(CCOC2Cc3cc(Cl)ccc3Sc3ccccc32)CC1 (stereo not drawn)	11.2µM*	-18.0%	?	-11.0%	-6.2%	?
Cc1ccc(-n2ncc(C(=O)Nc3cc(Cl)ccc3Cl)c2C2CCNCC2)cc1	12.6µM*	2.7%	31.7%	/	-23.3%	?
CCCC(c1nnnn1CCc1ccccc1)N1CCC(C(N)=O)CC1 (stereo not drawn)	-1.1%	-0.5%	4.15µM*	1.7%	-4.9%	-16.8%
CN1CCN(CCCNC(=O)c2ccc(CSCc3cccc(Cl)c3)o2)CC1	-27.5%	-2.6%	-5.8%	-12.7%	-5.6%	-0.2%
CCN(CC)CCN(C(=O)c1ccc2c(c1)CCCC2)c1nc2ccc(C)cc2s1	?	-2.7%	?	-40.5%	-13.3%	13.1µM*
COc1ccc(N2CCN(S(=O)(=O)c3c(C)nc4sccn4c3=O)CC2)cc1	8.0%	-5.1%	4.15µM*	-9.2%	-14.9%	4.6%
O=C(CSc1nccn1Cc1ccc(F)cc1)NC1CCCCC1	/	/	/	/	-4.9%	/
CCCOc1ccc(C(=O)Nc2cccnc2)cc1	-12.5%	-5.3%	21.4%	-31.5%	6.0%	184.1%
CN(C)CC(CCCCC(CN(C)C)C(=O)c1ccccc1)C(=O)c1ccccc1 (stereo not drawn)	8.91µM*	0.2%	?	3.1%	-9.6%	?
SMILES	HCV inh	SARS PLpro yeast	Pf growth 96h	NS1 inh	AMA1 RON2 block	Pf growth 48h
O=c1[nH]c2ccccc2c(O)c1O	?	0.3%	10.4µM*	0.8%	10.6%	13.1µM*
Cc1cc(C)nc(SCc2nnc(SCC(=O)O)n2-c2ccccc2)n1	-26.5%	0.5%	0.0%	-0.5%	-8.5%	2.0%
C[C@@H]1CN([C@@H](C)CO)S(=O)(=O)c2ccc(C#Cc3cccc(F)c3)cc2O[C@@H]1CN(C)CC1CC1	/	/	/	/	-12.7%	/
COc1ccc(OCc2cc(/C=N\NC(=O)c3ccccc3)ccc2OC)cc1	?	-2.9%	?	-35.8%	7.2%	-26.6%
CC(=O)Nc1ccc(-c2ccnc3c2CC(C(=O)NCCC(F)(F)F)O3)cc1 (stereo not drawn)	/	/	/	/	11.7%	/
Cc1ccc(C)c2c1cc(C)c1nnc(SCC(=O)Nc3nc4c(s3)CCCC4)n12	16.3%	-5.6%	11.0%	10.9%	1.0%	-0.8%
CN1CCN(S(=O)(=O)c2ccc(NC(=O)c3ccccc3Cl)cc2)CC1	13.3%	-1.5%	0.0%	-12.6%	22.6%	3.8%
Cc1sc2nc(CN3CCCC3)nc(N3CCC(C(N)=O)CC3)c2c1C	?	-18.3%	9.28µM*	6.2%	0.6%	/
Cc1nc2ccc(NC(=O)c3nn(CC(C)C)c(=O)c4ccccc34)cc2s1	5.6%	19.7%	-1.8%	6.8%	-2.6%	3.7%
CCC(=O)Nc1nc2ccccc2n1Cc1ccccc1	?	0.9%	?	-110.0%	5.4%	?
CC(C)(c1ccccc1)c1ccc(OCCN2CCOCC2)cc1	-3.3%	1.5%	?	-5.4%	?	-5.6%
NC1=NC[C@H](Cc2ccc(O)cc2)N1CCCCC1CCCCC1	3.8%[8.37 µM]	-3.4%	2.08µM*	4.5%	-3.9%	2.08µM*
O=C(O)c1cc([N+](=O)[O-])ccc1N1CCC(Cc2ccccc2)CC1	11.0%	-41.2%	?	-27.3%	-2.2%	-26.3%
O=C(NCc1ccco1)c1ccc(COc2cccc3ccccc23)cc1	?	-6.3%	7.38µM*	5.3%	15.1%	7.38µM*
CCN(CC)CCN(C(=O)Cn1nnc(-c2ccc(C)o2)n1)C(C(=O)NC(C)(C)C)c1cccs1 (stereo not drawn)	5.4%	0.2%	?	2.0%	-2.8%	?
O=C(C1=C[C@@H](c2coc3ccccc3c2=O)C[C@@H](OCc2ccc(CO)cc2)O1)N1CCN(Cc2ccc3c(c2)OCO3)CC1	?	-2.1%	?	-8.8%	7.5%	?
Cn1c(N)c(C(=O)COC(=O)C2CCC(C(C)(C)C)CC2)c(=O)n(C)c1=O (stereo not drawn)	8.4%	-12.7%	/	9.8%	3.0%	13.1µM*
Cc1cc(=O)[nH]c(N2CCCNCC2)n1	18.9%	0.5%	-32.1%	0.8%	-2.9%	11.7µM*
